# From ChEMBL document CHEMBL3433997, “St. Jude Leishmania screening dataset” (2016)
# Legend:
# Format in all cases: functional
# [1] = target: Solute carrier family 2, facilitated glucose transporter member 1 (Homo sapiens) (UniProt P11166); experiment: ST_JUDE_LEISH: Cytotoxicity at 2uM final concentration against transgenic Leishmania Mexicana promastigotes LmGLUT1 that are glucose transport deficient and complemented with the human glucose transporter GLUT1. Activity is measured by DNA content using SYBR green in vitro
# [2] = target: Hexose transporter 1 (Plasmodium falciparum) (UniProt O97467); experiment: ST_JUDE_LEISH: Cytotoxicity at 2uM final concentration against transgenic Leishmania Mexicana promastigotes LmPfHT that are glucose transport deficient and complemented with the Plasmodium falciparum hexose transporter. Activity is measured by DNA content using SYBR green in vitro
# [3] = target: Glucose transporter (Leishmania mexicana) (UniProt O61059); experiment: ST_JUDE_LEISH: Cytotoxicity at 2uM final concentration against transgenic Leishmania Mexicana promastigotes LmGT2 that are glucose transport deficient and complemented with the L. Mexicana glucose transporter 2. Activity is measured by DNA content using SYBR green in vitro
# Chain of Solute carrier family 2, facilitated glucose transporter member 1 (Homo sapiens) (P11166 whole entry): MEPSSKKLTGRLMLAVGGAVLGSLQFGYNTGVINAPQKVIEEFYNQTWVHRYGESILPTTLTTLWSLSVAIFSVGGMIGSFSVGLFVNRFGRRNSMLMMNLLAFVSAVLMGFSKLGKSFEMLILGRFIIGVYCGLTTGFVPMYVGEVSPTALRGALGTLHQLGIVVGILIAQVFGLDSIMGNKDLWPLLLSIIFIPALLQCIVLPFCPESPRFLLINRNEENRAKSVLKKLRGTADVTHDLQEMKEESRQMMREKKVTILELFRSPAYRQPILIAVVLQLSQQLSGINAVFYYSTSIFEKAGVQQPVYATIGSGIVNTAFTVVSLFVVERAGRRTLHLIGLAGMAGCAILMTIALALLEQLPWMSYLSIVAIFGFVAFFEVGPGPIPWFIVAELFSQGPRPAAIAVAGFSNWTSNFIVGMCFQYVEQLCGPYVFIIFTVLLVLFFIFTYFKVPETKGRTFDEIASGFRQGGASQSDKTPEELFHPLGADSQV
Structure (SMILES),inhibition [1] [%],inhibition [2] [%],inhibition [3] [%]
COc1ccc2nccc([C@@H](O)CN3CCC(NCc4ccc5c(c4)sc(=O)n5C)CC3)c2c1,-0.15,0.84,-1.7
CN(C)CCNc1cc(-c2ccc3ccccc3c2)nc2ccccc12,1.3,2.94,-0.48
O=S(=O)(NCCN1CCCC1)c1ccc(-c2cccc(CNCc3ccsc3)c2)s1,5.4,2.42,-1.72
Cc1cc(N[C@@H](Cc2ccccc2)C(=O)Nc2ccccc2)nc(NCCc2ccccc2)n1,3.8,5.68,0.11
CCCNc1ccc2nccc(CCN3CCC(NCc4ccc5c(n4)NC(=O)CS5)CC3)c2n1,3.5,2.84,8.69
CS(=O)(=O)NCCCNCc1ccc(-c2ccc(-c3nc4cc(F)ccc4[nH]3)cc2)cc1,7.49,4.28,4.63
COc1ccc(CNCCCCCNCc2ccc(Cl)c(Cl)c2)cc1Cl,3.98,3.58,1.38
COc1ccc(-c2nc(-c3ccc([N+](=O)[O-])cc3)no2)cc1OC,1.91,2.39,1.76
C=CCn1c(Sc2ccc(C#N)c([N+](=O)[O-])c2)nnc1-c1ccc(OC)cc1,4.25,6.95,3.25
S=C(NCCCCCN1CCC(c2c[nH]c3ccccc23)CC1)Nc1ccc(Cl)c(Cl)c1,1.88,1.44,2.15
O=C(Nc1ccc(Oc2ccccc2)cc1)N(CCN1CCCC1)Cc1ccc(-c2ccc(CN3CCNCC3)cc2)cc1,0.02,1.54,0.38
Nc1nc(O)c2c(n1)CCc1c(Br)cccc1-2,-1.17,-0.59,-1.14
CCOc1ccc(C(=O)Nc2ccc(-c3nc4ccccc4[nH]3)cc2)cc1[N+](=O)[O-],1.79,2.52,1.46
COc1cccc2cc(C(=O)N[C@@H](CC(C)C)C(=O)N[C@H](/C=N/NC(=O)Cc3cccnc3)CCc3ccccc3)oc12,3.03,5.36,1.75
O=C(c1ccccc1F)N(Cc1ccc(Cl)cc1)c1ccccn1,6.82,7.84,9.29
CC(ON1C(N)=NC(N)=NC1(C)C)c1ccccc1 (stereo unspecified),5.91,4.22,6.95
O=C(NCCCN1CCC(N2CCCCC2)CC1)C1=Cc2cc(Br)ccc2OC1,1.4,2.63,0.26
Cc1cccc(C)c1OC(=O)CSc1nnc(-c2ccccc2O)o1,1.32,2.43,1.28
O=S1(=O)NCc2ccc(Nc3nccc(Nc4ccc5c(cnn5Cc5ccccc5)c4)n3)cc21,-0.8,6.35,-1.65

Structure (SMILES),inhibition [1] [%],inhibition [2] [%],inhibition [3] [%]
CCN(CC)CCN(Cc1ccc(-c2ccc(C(F)(F)F)cc2)cc1)C(=O)Cn1cc(CCCc2cccc(F)c2F)c(=O)c2ccccc21,4.03,3.93,4.35
CCCNCc1ccc(-c2ccc(CN(CCOC)C(=O)COc3ccccc3Cl)cc2)nc1,-0.3,1.54,-1.95
COc1ccc2nccc([C@@H](O)CN3CCC(NC(=O)c4ccc(-c5ccccc5)s4)CC3)c2c1,9.94,14.6,4.67
O=C(Nc1ccc(Cl)c(C(F)(F)F)c1)NC1CCN(CCCCCNC(=O)C2CC2c2ccc(Cl)c(Cl)c2)CC1 (stereo unspecified),7.55,9.26,6.43
O=C(Nc1ccc(S(=O)(=O)NCCCN2CCOCC2)cc1)c1cc(-c2ccccc2)[nH]n1,1.2,1.66,5.52
CNCCNCc1ccc(-c2ccc(-c3nc4ccccc4[nH]3)s2)cc1,3.78,4.5,3.75
Nc1ccnc2ccc(OCCCCCCc3ccccc3)cc12,-1.77,-1.93,-1.14
CN1CCN(c2cc(NC(=O)Nc3cccc(Cl)c3Cl)ccc2Cl)CC1,-2.56,-2.86,-2.68
CC1CN(C(=O)c2sc3ccccc3c2Cl)CC(C)O1 (stereo unspecified),-2.33,0.96,0.74
COc1cc(Cc2cnc(N)nc2N)cc(OCCCCCC(N)=O)c1OC,-0.36,-2.79,1.17
CC(C)Cn1c(Sc2ccc(C#N)c([N+](=O)[O-])c2)nnc1-c1cccs1,1.53,3.14,0.24
CC1(C)CCCN(Cc2c(O)ccc3c(O)c(-c4nc5ccccc5s4)c(=N)oc23)C1,4.5,1.38,-2.9
CN(CCN)Cc1cccc(-c2ccc(-c3nc4cc(C(F)(F)F)ccc4[nH]3)s2)c1,10.8,11.3,8.17
CCCc1cc(OC)c(C[C@H]2c3cc(O)c(Cl)cc3CCN2C)cc1OC,0.24,1.13,1.4
Cc1noc(C)c1C(=O)N1CCc2cc3nccc(N4CCN5CCC[C@H]5C4)c3cc21,0.08,1.27,-0.53
O=C(c1cc(C(=O)NC2CCCCC2)c(=O)n(C2CCCCC2)c1)c1cc(F)ccc1O,2.83,1.22,1.41
O=C(/C=C/c1ccc([N+](=O)[O-])cc1)N1CCC(NS(=O)(=O)c2ccc(F)cc2)CC1,6,3.96,7.08
CC1(C)NC(N)=NC(=N)N1OCCc1ccc(N)cc1,5.6,6.43,5.49
